Data published in PubChem BioAssay (NCATS).
Inconclusive results are not listed. Where a call stands in place of a potency, no number is given. Active and inactive are the calls of the source. Calls follow the shape of the dose curve; as a rule, active = well fitted inhibition curve with a large enough effect; inconclusive = small, poorly fitted or top-dose-only effect; inactive = flat fitted curve, though single readings scatter.

Tests used:
Test in all cases: qHTS profiling for inhibitors of Plasmodium falciparum proliferation (AID 504749); also: nearly all actives have a fitted effect of over 60% in size
Conditions in all cases: P. falciparum in erythrocytes, SYBR Green DNA, 72 h; series mostly up to 28.7 µM
CP238 = system: CP238
In short: (§1)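 P. falciparum-infected erythrocytes (0.3% parasitemia, 2.5% hematocrit final) were exposed to compounds for 72 h at 37 C in 5% CO2, then lysed with SYBR Green buffer overnight at room temperature; parasite DNA fluorescence was normalized to artemisinin and DMSO controls.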

CP247 = system: CP247
In short: as §1

CP250 = system: CP250
In short: as §1

CP252 = system: CP252
In short: as §1

CP256 = system: CP256
In short: as §1

CP260 = system: CP260
In short: as §1

CP262 = system: CP262
In short: as §1

CP265 = system: CP265
In short: as §1

CP266 = system: CP266
In short: as §1

CP268 = system: CP268
In short: as §1
Potency is read from the fitted curve at half-maximal effect.

Row | Structure (SMILES) | Potency (CP238) | Potency (CP247) | Potency (CP250) | Potency (CP252) | Potency (CP256) | Potency (CP260) | Potency (CP262) | Potency (CP265) | outcome (CP266) | Potency (CP268)
1 | Nc1ccc(S(=O)(=O)Nc2ccnn2-c2ccccc2)cc1 | inactive | inactive | inactive | inactive | inactive | inactive | inactive | inactive | inactive | inactive
2 | Nc1nc2c(ncn2COCCO)c(=O)[nH]1 | inactive | inactive | inactive | inactive | inactive | inactive | inactive | inactive | inactive | inactive
3 | N=c1nc(N2CCCCC2)cc(N)n1O | inactive | inactive | inactive | inactive | inactive | inactive | inactive | inactive | inactive | inactive
4 | O=NN(CCCl)C(=O)NCCCl | inactive | inactive | inactive | inactive | inactive | inactive | inactive | inactive | inactive | inactive
5 | CCCCNc1cc(C(=O)O)cc(S(N)(=O)=O)c1Oc1ccccc1 | inactive | inactive | inactive | inactive | inactive | inactive | inactive | inactive | inactive | inactive
6 | Cc1cc2c(C(C)C)c(O)c(O)c(C=O)c2c(O)c1-c1c(C)cc2c(C(C)C)c(O)c(O)c(C=O)c2c1O |  | 11.2 µM (active) |  |  | 11.2 µM (active) |  |  | 12.6 µM (active) |  | 
7 | CCOC(=O)C1=C[C@]2(CC)CCCN3CCc4c(n1c1ccccc41)[C@@H]32 |  |  |  |  |  |  | inactive | 10 µM (active) |  | 
8 | CC(C)NCC(O)COc1ccc(COCCOC(C)C)cc1 (centres undefined) | inactive | inactive | inactive | inactive | inactive |  | inactive | inactive | inactive | inactive
9 | Clc1ccc(Nc2nnc(Cc3ccncc3)c3ccccc23)cc1 | inactive |  | inactive | inactive | inactive |  | inactive | inactive | inactive | inactive
10 | CCCc1nc2c(C)cc(-c3nc4ccccc4n3C)cc2n1Cc1ccc(-c2ccccc2C(=O)O)cc1 |  |  | inactive |  | inactive | 6.31 µM (active) | inactive |  | inactive | 
11 | CN1CCN(CCCN2c3ccccc3Sc3ccc(C(F)(F)F)cc32)CC1 | 3.16 µM (active) |  | 8.91 µM (active) | 14.1 µM (active) |  | 10 µM (active) |  |  |  | 
12 | Cc1[nH]c(=O)c(C#N)cc1-c1ccncc1 | inactive | inactive |  | inactive | inactive | inactive | inactive | inactive | inactive | inactive
13 | Cc1c(C)c2c(c(C)c1O)CCC(C)(COc1ccc(CC3SC(=O)NC3=O)cc1)O2 (centres undefined) | inactive |  | inactive | inactive | inactive | inactive | inactive |  | inactive | inactive
14 | CCOC(=O)C1=C[C@@]2(CC)CCCN3CCc4c(n1c1ccccc41)[C@H]32 |  |  |  |  |  |  | 12 µM (active) |  |  | 10.7 µM (active)
15 | C#Cc1cccc(Nc2ncnc3cc(OCCOC)c(OCCOC)cc23)c1 |  |  |  |  |  |  | inactive | inactive | inactive | 
16 | NCCc1ccc(O)c(O)c1 | inactive | inactive | inactive | inactive |  | inactive | inactive | inactive | inactive | inactive
17 | O=C1CCc2cc(OCCCCc3nnnn3C3CCCCC3)ccc2N1 | 3.16 µM (active) |  |  |  |  | inactive |  |  | inactive | inactive
18 | CCc1ccc(CCOc2ccc(CC3SC(=O)NC3=O)cc2)nc1 (centres undefined) | inactive |  | inactive | inactive | inactive | inactive | inactive | inactive | inactive | inactive
19 | COc1ccc2nc(S(=O)Cc3ncc(C)c(OC)c3C)[nH]c2c1 (centres undefined) | inactive |  | inactive | inactive | inactive | inactive | inactive | inactive | inactive | inactive
20 | Cc1oncc1C(=O)Nc1ccc(C(F)(F)F)cc1 | inactive | inactive | inactive | inactive | inactive |  | inactive |  | inactive | inactive
21 | OC(CN1CCC(Cc2ccc(F)cc2)CC1)c1ccc(Cl)cc1 (centres undefined) |  |  |  | inactive |  | 3.16 µM (active) | inactive |  | inactive | 
22 | O=c1n(CCCN2CCN(c3cccc(Cl)c3)CC2)nc2ccccn12 | inactive | inactive | inactive | inactive | inactive | inactive |  | inactive | inactive | inactive
23 | N[C@@H]1CONC1=O | inactive |  | inactive | inactive | inactive | inactive | inactive | inactive | inactive | inactive
24 | Cc1ccccc1C(OCCN(C)C)c1ccccc1 (centres undefined) |  |  | inactive |  |  |  | inactive |  | inactive | 
25 | NNCCc1ccccc1 | inactive | inactive |  | inactive | inactive | inactive |  | inactive |  | inactive
26 | CCOC(=O)N1CCC(=C2c3ccc(Cl)cc3CCc3cccnc32)CC1 | inactive |  | 3.55 µM (active) | 2 µM (active) |  | 12.6 µM (active) | inactive | 10 µM (active) |  | 
27 | NC(N)=NC(=O)c1nc(Cl)c(N)nc1N |  |  |  | inactive |  |  | inactive | 11.2 µM (active) | inactive | 
28 | C1COC(NC(C2CC2)C2CC2)=N1 |  | 11.2 µM (active) |  |  |  |  | inactive |  | inactive | inactive
29 | Cn1cnc([N+](=O)[O-])c1Sc1ncnc2nc[nH]c12 |  | 6.31 µM (active) |  |  | inactive | inactive | inactive |  | inactive | inactive
